The nature of assay [1]: KLF5 expression inhibitors, confirmation, DLD-1 cells, luminescence (AID 1834).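 Further: 0% = DMSO wells and 100% = LY294002 at 200 µM.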 The conditions noted are these: DLD-1 KLF5 promoter firefly luciferase reporter, at 4 µM, hits give high values.
Assay [2] in a line: cytotoxicity in rat IEC-6 cells, cytotoxicity control for KLF5 inhibitor project, cell-based, luminescence, triplicate (AID 1905; in the data active means inhibition above about 23%;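 further: cells exposed to compounds for 48 hours before viability read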). The conditions noted are these: IEC-6 rat intestinal cells, viability luminescence; at 4 µM; hits give high values.
In assay [3] the target is Nuclear receptor coactivator 3 (Homo sapiens) (UniProt Q9Y6Q9). The experiment in a line: SRC3 coactivator transcriptional activity inhibitors, confirmation, cell-based, luminescence, quadruplicate (AID 588792;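 active means mean inhibition over 43.08%, the solvent-only control mean plus 3 SD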;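 further: 0% = DMSO treated cells and 100% = gossypol at 36 µM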). The conditions noted are these: HEK293 GAL4-SRC3 luciferase reporter, at 3.6 µM, hits give high values.
Assay [4] deals with transactivating tegument protein VP16 (Human herpesvirus 1), Gal4-VP16 luciferase reporter. The experiment in a line: VP16 transactivation inhibitors, counter-screen for SRC3 inhibitor project, cell-based, luminescence, high throughput (AID 588794; in the data active means inhibition above about 30%). The conditions noted are these: mammalian cells, VP16-driven luciferase reporter luminescence; at 3.6 µM; hits give high values. (In general: A counterscreen serves to expose hits that act by an unwanted route or on another target.)

Assay [5] deals with Nuclear receptor coactivator 1 (Homo sapiens) (UniProt Q15788). The experiment in a line: SRC1 coactivator transcriptional activity inhibitors, confirmation, cell-based, luminescence, quadruplicate (AID 588820;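 active means mean inhibition above 46.68%, the untreated control wells mean plus 3 SD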;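 further: 0% = DMSO wells and 100% = gossypol 36 µM treated wells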). The conditions noted are these: HEK293 GAL4-SRC1 luciferase reporter, at 3.6 µM, hits give high values. In general terms: In a reporter assay the amount or activity of a reporter protein is the signal.

Assay [6] is described as follows: VP16 transactivation inhibitors, counter-screen for SRC1 inhibitor project, cell-based, luminescence, high throughput (AID 588824; in the data active means inhibition above about 25%). The conditions noted are these: cell-based VP16 transactivation luciferase luminescence; at 3.6 µM; hits give high values.
Assay [7] addresses Photoreceptor-specific nuclear receptor (Homo sapiens) (UniProt Q9Y5X4). The experiment in a line: NR2E3 agonist confirmation in cells, cell-based, luminescence, CHO-S two-hybrid (AID 624378;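 active means average inhibition above a cutoff equal to the mean inhibition of all tested compounds plus one SD, cut at about 70% in these data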;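 further: 0% = DMSO in NR2E3 cells and 100% = DMSO in cells lacking NR2E3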). The note with it: CHO-S mammalian two-hybrid NR2E3-NCOR, luciferase luminescence; at 3.98 µM; hits give high values.
Assay [8] in a line: GAL4-VP16 reporter modulators, confirmation, counter-screen for NR2E3 agonist project, cell-based, luminescence, CHO-S, high throughput (AID 624379;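 active means mean inhibition above a cutoff equal to the average over all tested compounds plus one standard deviation, cut at about 70% in these data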;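 further: 0% = DMSO with VP16-transfected cells and 100% = DMSO with cells lacking VP16; higher means less reporter light so more repression of VP16 activity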). The conditions noted are these: CHO-S GAL4-VP16 luciferase reporter, at 3.98 µM, hits give high values.
The nature of assay [9]: StAR promoter reporter inhibitors, counter-screen for LRH-1 inverse agonist project, cell-based, luminescence, high throughput (AID 651611; in the data active means inhibition above about 28%). The conditions noted are these: StAR promoter luciferase reporter counterscreen, at 3.6 µM, hits give high values.
Assay [10] addresses Nuclear receptor subfamily 5 group A member 2 (Homo sapiens) (UniProt O00482). The experiment in a line: LRH-1 (NR5A2) inverse agonists, retest, confirmation, cell-based, luminescence (AID 651613; in the data active means inhibition above about 42%;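 further: HEK293T cells co-transfected with LRH-1 and StAR promoter luciferase reporter; 0% = vehicle wells and 100% = parental cells lacking receptor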). The conditions noted are these: cell-based LRH-1 luciferase reporter, inverse agonism; at 3.6 µM; hits give high values.
Assay [11] concerns the target Steroidogenic factor 1 (Homo sapiens) (UniProt Q13285). The experiment in a line: SF1 (NR5A1) inverse agonists, counter-screen for LRH-1 inverse agonist project, cell-based, luminescence, high throughput (AID 651614; in the data active means inhibition above about 44%;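 further: cells cotransfected with StAR promoter reporter and SF1 expression vector; 0% = vehicle on cells with receptor and 100% = vehicle on cells lacking receptor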). The note with it: cell-based SF1 luciferase reporter, at 3.6 µM, hits give high values.
Assay [12] is described as follows: VP16 transactivation reporter inhibitors, counter-screen for LRH-1 inverse agonist project, cell-based, luminescence, high throughput (AID 651615; in the data active means inhibition above about 33%). The note with it: Gal4-VP16 luciferase reporter cells, at 3.6 µM, hits give high values.
Assay [13] has as its system transactivating tegument protein VP16 (Human herpesvirus 1). The experiment in a line: VP16 transactivation reporter inhibitors, counter-screen for SRC2 inhibitor project, cell-based, luminescence, single concentration (AID 652007; in the data active means inhibition above about 36%). The note with it: cell-based VP16 transactivation luciferase reporter, at 8.9 µM, hits give high values.
Assay [14] addresses Nuclear receptor coactivator 2 (Homo sapiens) (UniProt Q15596). The experiment in a line: SRC2 coactivator transcriptional activity inhibitors, confirmation, cell-based, luminescence, HEK293, triplicate (AID 652008;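 active means mean inhibition above 46.5%, the solvent-only control mean plus 3 SD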;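 further: 0% = DMSO-treated cells and 100% = Gossypol at 36 µM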). The conditions noted are these: HEK293 GAL4-SRC2 luciferase reporter, at 8.9 µM, hits give high values.
Assay [15] can be described thus: Gal4-VP16 luciferase reporter inhibitors, counter-screen for COUP-TFII antagonist project, cell-based, luminescence, HEK293 (AID 687007; in the data active means inhibition above about 13%). The note with it: at 8.5 µM, hits give high values.
Assay [16] addresses COUP transcription factor 2 (Homo sapiens) (UniProt P24468). The experiment in a line: NR2F2 transcriptional activity inhibitors, confirmation, cell-based, luciferase reporter, HEK293, triplicate (AID 687008;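 active means mean inhibition over three repeats above a set limit taken from the earlier primary screen, cut at about 38% in these data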;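 further: 100% = cells given the luciferase reporter alone without the COUP-TF2 vector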). The note with it: HEK293 NGFI-A luciferase reporter, luminescence; at 8.5 µM; hits give high values.
Assay [17] addresses Neuropeptide Y receptor type 2 (Homo sapiens) (UniProt P49146). The experiment in a line: NPY-Y2 potentiators or agonists, confirmation, cell-based (AID 1539; in the data active means activation above about 33%). The note with it: cell-based NPY-Y2 potentiator/agonist assay; at 3.6 µM; hits give high values.
Assay [18] addresses Neuropeptide Y receptor type 1 (Homo sapiens) (UniProt P25929). The experiment in a line: NPY-Y1 potentiators or agonists, counter-screen for NPY-Y2 potentiator project, cell-based, fluorescence (AID 1651; in the data active means activation above about 45%;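 further: cells stimulated with submaximal NPY then isoproterenol with phosphodiesterase inhibitor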). The conditions noted are these: Y1 HEK293-CNG cells, membrane potential fluorescence; at 3.6 µM; hits give high values.
Assay [19] has the same target. The experiment in a line: NPY-Y1 direct agonists, selectivity assay for NPY-Y2 potentiator project, cell-based, fluorescence (AID 1702;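 active means activation above the mean of DMSO-only control wells plus 3 SD, cut at about 18% in these data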;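 further: cells stimulated with 1 µM isoproterenol plus the PDE inhibitor Ro 20-1724; 0% = isoproterenol with DMSO and no NPY and 100% = 40 nM NPY; Y1 agonists lower the membrane potential dye signal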). The conditions noted are these: HEK293 Y1-CNGC, membrane potential fluorescence, agonism; at 3.6 µM; hits give high values.
Assay [20] is described as follows: CNGC cAMP sensor activity inhibitors, counter-screen for NPY-Y2 potentiator project, cell-based, HEK293-CNG parental, membrane potential fluorescence (AID 1703;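 active means inhibition above the control-well mean plus 3 SD of those wells, cut at about 22% in these data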;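 further: 0% = DMSO with isoproterenol and 100% = DMSO without isoproterenol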). The conditions noted are these: isoproterenol cAMP, at 3.6 µM, hits give high values.
For assay [21], the target named is Neuropeptide Y receptor type 2 (Homo sapiens) (UniProt P49146). The experiment in a line: NPY-Y2 direct agonists, counter-screen for NPY-Y2 potentiator project, cell-based, fluorescence (AID 1710;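 active means activation above the mean of solvent-only control wells plus 3 SD, cut at about 10% in these data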;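 further: cells stimulated by isoproterenol with no NPY added so direct agonism is tested; 0% = DMSO with isoproterenol alone and 100% = NPY at EC100 plus isoproterenol; agonism lowers probe fluorescence through less cAMP and CNG channel opening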). The note with it: HEK293 Y2/CNGC cells, membrane potential fluorescence, agonist mode; at 3.6 µM; hits give high values.
Assay [22] addresses Sphingosine 1-phosphate receptor 4 (Homo sapiens) (UniProt O95977). The experiment in a line: S1P4 receptor antagonists, human, confirmation, cell-based (AID 1524; in the data active means inhibition above about 30%). The note with it: S1P4-expressing cell line, antagonist mode, reporter read-out; at 4.98 µM; hits give high values.
Assay [23] concerns the target Sphingosine 1-phosphate receptor 1 (Homo sapiens) (UniProt P21453). The experiment in a line: S1P1 receptor antagonists, human, counter-screen for S1P4 antagonist project, cell-based (AID 1564; in the data active means inhibition above about 40%;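 further: receptor stimulated with S1P near its EC80; 0% = agonist stimulated wells and 100% = vehicle only wells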). The note with it: cell-based S1P1 antagonist counterscreen, at 4.98 µM, hits give high values.
In assay [24] the target is Protein phosphatase methylesterase 1 (Homo sapiens) (UniProt Q9Y570). The experiment in a line: PME-1 inhibitor activity retest, confirmation, biochemical, fluorescence polarization, FP-Rh probe, triplicate (AID 2171;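 active means inhibition above the hit cutoff set in the earlier primary screen, cut at about 27% in these data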;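 further: 0% = enzyme with DMSO and 100% = wells lacking PME-1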). The conditions noted are these: recombinant PME-1, FP-Rh probe fluorescence polarization; at 5.9 µM; hits give high values.
Assay [25] deals with Receptor-interacting serine/threonine-protein kinase 2 (Homo sapiens) (UniProt O43353). The experiment in a line: NOD2-RIPK2 binding disruptors, retest, confirmation, fluorescence, CHO cells, BLA complementation, triplicate (AID 624370;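 active means mean inhibition across replicates above a set limit taken from the earlier primary screen, cut at about 21% in these data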;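 further: 0% = DMSO-only wells and the high end = clavulanate BLA-blocked wells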). The conditions noted are these: CCF4 FRET, at 4.98 µM, hits give high values.
Assay [26] is described as follows: beta-lactamase reporter inhibitors in CHO cells, confirmation, artefact control for NOD2-RIPK2 interaction inhibitor project, cell-based, CHO-K1 CMV-bla, CCF4 FRET, fluorescence (AID 624371;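 active means mean inhibition above the low-control mean inhibition plus three low-control SD, cut at about 11% in these data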;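 further: 0% = DMSO only wells and 100% = clavulanate high control wells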). The conditions noted are these: CCF4 FRET ratio, counterscreen, at 4.98 µM, hits give high values.

A number with no mark means an inactive call. The list shows a part of the results. Active and inactive are the calls of the source.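 How the source made its calls, unless noted: active means inhibition above a set limit taken from the earlier primary screen (cut at about 63% in these data); inactive means the rest.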

Photoreceptor-specific nuclear receptor (Homo sapiens), sequence (Q9Y5X4 whole entry, looked up, the tested form may be a part): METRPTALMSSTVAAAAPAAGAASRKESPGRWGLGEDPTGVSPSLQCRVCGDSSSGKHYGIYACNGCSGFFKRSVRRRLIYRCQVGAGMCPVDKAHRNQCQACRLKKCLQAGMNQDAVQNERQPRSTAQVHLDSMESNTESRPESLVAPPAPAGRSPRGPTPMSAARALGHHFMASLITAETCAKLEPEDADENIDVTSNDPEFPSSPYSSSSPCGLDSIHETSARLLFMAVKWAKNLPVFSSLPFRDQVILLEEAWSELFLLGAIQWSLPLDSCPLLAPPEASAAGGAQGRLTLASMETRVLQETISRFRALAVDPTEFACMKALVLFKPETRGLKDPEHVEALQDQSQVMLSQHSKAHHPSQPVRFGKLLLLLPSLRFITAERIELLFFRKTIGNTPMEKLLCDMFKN
Neuropeptide Y receptor type 2 (Homo sapiens), sequence (P49146 whole entry, looked up): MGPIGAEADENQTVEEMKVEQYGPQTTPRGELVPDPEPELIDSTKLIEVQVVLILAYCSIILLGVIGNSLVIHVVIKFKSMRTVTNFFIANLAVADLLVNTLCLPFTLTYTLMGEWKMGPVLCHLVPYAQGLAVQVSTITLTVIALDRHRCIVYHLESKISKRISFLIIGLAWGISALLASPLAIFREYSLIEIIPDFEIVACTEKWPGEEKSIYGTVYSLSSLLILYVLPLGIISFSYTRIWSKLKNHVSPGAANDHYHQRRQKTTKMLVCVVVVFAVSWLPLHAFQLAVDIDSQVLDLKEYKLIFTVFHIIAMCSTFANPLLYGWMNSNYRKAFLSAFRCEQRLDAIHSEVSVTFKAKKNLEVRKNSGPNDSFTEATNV
Neuropeptide Y receptor type 1 (Homo sapiens), sequence (P25929 whole entry, looked up): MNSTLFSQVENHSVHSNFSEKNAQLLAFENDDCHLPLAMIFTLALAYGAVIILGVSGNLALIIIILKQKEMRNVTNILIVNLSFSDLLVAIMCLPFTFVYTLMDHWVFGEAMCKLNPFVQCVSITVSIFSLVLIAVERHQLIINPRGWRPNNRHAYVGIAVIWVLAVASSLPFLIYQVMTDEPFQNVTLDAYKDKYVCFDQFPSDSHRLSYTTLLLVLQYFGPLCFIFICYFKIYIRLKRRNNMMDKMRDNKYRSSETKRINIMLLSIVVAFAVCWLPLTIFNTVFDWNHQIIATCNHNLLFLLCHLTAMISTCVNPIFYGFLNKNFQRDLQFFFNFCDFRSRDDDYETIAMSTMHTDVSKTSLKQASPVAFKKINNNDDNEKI
Nuclear receptor coactivator 2 (Homo sapiens), sequence (Q15596 whole entry, looked up, the tested form may be a part): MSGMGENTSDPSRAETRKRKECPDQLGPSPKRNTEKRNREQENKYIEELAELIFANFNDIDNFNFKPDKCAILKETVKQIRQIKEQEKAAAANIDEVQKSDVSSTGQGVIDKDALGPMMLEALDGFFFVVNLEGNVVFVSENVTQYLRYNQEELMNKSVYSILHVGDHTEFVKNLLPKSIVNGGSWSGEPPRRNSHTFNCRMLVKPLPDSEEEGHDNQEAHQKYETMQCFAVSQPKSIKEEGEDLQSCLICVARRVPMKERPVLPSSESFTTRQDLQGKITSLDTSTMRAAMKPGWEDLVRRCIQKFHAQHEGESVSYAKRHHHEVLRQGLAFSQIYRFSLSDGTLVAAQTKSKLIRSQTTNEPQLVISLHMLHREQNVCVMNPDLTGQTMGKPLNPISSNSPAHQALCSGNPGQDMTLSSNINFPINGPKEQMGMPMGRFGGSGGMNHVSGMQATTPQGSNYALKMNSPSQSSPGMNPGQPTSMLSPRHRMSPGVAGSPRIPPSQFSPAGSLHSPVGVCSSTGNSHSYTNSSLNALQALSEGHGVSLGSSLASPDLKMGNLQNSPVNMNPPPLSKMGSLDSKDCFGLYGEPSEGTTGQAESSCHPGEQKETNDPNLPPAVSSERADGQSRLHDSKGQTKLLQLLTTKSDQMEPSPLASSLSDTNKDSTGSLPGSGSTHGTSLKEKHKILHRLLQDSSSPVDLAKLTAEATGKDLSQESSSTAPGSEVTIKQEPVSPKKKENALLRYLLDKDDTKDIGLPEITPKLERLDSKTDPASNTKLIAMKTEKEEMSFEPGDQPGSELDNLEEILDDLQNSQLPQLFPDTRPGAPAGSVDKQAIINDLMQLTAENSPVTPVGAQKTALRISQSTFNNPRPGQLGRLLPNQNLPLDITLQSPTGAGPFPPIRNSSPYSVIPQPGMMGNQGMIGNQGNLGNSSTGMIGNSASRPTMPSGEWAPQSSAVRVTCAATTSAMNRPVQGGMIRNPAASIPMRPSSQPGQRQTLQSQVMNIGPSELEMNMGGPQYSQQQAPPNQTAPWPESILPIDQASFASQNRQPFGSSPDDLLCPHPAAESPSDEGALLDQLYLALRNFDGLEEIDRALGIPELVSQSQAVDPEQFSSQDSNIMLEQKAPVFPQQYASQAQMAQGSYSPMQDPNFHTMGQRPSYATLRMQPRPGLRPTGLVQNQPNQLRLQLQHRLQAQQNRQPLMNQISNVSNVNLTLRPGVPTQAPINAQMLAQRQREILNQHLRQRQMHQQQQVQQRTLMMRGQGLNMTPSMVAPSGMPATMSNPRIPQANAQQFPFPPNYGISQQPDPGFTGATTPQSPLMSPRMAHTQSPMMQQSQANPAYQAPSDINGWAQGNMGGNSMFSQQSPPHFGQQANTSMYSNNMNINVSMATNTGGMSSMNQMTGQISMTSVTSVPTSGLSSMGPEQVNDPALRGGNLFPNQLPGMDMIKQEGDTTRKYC
Nuclear receptor coactivator 3 (Homo sapiens), sequence (Q9Y6Q9 whole entry, looked up, the tested form may be a part): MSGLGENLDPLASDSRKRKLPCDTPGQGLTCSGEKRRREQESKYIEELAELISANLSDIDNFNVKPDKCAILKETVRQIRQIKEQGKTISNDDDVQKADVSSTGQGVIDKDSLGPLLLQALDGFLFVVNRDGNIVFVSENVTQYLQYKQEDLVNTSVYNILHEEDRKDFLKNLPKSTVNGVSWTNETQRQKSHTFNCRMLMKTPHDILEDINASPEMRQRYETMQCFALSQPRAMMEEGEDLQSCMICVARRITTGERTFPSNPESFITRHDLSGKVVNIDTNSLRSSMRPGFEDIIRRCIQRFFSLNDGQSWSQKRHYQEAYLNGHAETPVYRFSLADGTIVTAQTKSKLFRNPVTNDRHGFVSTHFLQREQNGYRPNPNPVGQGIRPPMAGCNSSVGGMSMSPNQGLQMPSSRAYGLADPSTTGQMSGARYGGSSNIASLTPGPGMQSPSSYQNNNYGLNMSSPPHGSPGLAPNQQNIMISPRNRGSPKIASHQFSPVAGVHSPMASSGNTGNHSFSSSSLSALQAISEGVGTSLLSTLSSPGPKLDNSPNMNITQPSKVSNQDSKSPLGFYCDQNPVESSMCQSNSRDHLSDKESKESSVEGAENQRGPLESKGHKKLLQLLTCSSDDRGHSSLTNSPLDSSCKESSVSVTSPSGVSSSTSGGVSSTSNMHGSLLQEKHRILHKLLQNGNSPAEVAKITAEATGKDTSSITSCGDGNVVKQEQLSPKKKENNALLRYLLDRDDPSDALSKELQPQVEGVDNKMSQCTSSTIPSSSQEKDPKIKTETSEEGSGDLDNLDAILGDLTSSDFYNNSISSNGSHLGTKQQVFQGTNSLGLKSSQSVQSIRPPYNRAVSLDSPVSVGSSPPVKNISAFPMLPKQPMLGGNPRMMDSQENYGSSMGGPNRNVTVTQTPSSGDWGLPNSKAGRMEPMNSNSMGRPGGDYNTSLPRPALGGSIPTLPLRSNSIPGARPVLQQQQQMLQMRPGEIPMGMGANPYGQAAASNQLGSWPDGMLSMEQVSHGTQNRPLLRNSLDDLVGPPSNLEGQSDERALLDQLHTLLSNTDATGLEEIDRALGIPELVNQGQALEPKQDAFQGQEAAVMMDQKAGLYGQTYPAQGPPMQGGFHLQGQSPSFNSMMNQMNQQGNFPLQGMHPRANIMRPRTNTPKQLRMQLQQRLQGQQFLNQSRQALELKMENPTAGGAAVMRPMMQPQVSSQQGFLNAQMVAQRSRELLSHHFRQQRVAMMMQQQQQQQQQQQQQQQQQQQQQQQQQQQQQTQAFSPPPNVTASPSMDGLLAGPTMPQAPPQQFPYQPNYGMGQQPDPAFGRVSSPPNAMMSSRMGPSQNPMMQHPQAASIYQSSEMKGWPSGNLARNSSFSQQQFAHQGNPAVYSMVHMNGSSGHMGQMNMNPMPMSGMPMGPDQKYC
Steroidogenic factor 1 (Homo sapiens), sequence (Q13285 whole entry, looked up, the tested form may be a part): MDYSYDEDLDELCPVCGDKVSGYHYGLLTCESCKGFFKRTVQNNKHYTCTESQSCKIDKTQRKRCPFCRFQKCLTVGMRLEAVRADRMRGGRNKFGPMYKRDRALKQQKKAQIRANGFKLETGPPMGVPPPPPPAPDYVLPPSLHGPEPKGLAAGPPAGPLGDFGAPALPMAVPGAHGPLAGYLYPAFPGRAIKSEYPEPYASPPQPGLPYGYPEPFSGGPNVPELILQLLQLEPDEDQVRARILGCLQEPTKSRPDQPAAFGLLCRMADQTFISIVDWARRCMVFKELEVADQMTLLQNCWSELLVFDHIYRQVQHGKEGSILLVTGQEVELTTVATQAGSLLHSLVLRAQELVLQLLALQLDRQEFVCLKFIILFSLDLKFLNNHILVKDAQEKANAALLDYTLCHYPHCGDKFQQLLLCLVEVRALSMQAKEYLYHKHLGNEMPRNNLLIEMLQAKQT
Sphingosine 1-phosphate receptor 4 (Homo sapiens), sequence (O95977 whole entry, looked up): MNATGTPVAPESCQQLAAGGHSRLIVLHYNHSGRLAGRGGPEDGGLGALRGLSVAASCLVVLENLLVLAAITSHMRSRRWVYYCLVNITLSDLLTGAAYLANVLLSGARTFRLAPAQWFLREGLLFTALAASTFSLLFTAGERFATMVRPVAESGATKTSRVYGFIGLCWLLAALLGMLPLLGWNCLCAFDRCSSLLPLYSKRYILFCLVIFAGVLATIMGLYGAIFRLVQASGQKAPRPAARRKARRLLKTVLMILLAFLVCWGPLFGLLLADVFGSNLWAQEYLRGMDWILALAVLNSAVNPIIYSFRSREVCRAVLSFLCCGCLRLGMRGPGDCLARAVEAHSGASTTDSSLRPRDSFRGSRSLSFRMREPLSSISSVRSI

`CN(c1ccc2nc3ccccc3c(=O)n2n1)C1CCCCC1`: the inhibition was 72.9% (active) in [1]; 9.18% in assay [2]; 59.8% (active) in assay [3]; 48.9% (active) in assay [4]; -5.95% in assay [5]; 23.2% in assay [6]. The inhibition in assay [7] is 43.9%; in assay [8], 10.8%; in assay [9], 59.8% (active); in assay [10], 14.8%; in assay [11] it was 57.6% (active); in assay [12] it was 18%. In addition, the inhibition in assay [13] was 50.9% (active); in [14] it was 86% (active); in assay [15] it was 64.8% (active); in [16], 87.9% (active).

With `COc1cc(NC(=O)c2ccccc2NS(=O)(=O)c2ccc(Cl)s2)cc(OC)c1`, the activation in assay [17] is 0.49%; in assay [18], -30.1%; in assay [19], -29%; in assay [21], -3.82%. In addition, the inhibition in [20] was -9.95%; in assay [7] it was 99.6% (active); in [8], 90.3% (active).

`CCOC(=O)CSC1=C(C#N)C(c2sccc2C)CC(=O)N1` (configuration not stated): the results for the inhibition in assay [1] and in assay [2] were 63.3% (active) and 57.3% (active), respectively.

Take `CC1CC2=C(CC1/C=N/NC(N)=S)C(C)(C)CCC2` (configuration not stated): the inhibition is 67.8% (active) in [22]; 7.02% in assay [23]; 50.9% (active) in assay [3]; 30.1% (active) in assay [4]; 32.9% in [5]; 33.7% (active) in assay [6].

As for `COc1ccc(C(=O)Nc2ccccc2C(=O)N/N=C/c2ccc(O)c(OC)c2)cc1`, the inhibition in assay [1] is 111% (active); in assay [2] it was 4.51%; in assay [24] it was 28.2% (active); in [7], 42.1%; in [8], -33%; in assay [9], 19%. In addition, the inhibition in [10] is -69.7%; in assay [11] it was 11.7%; in [12] it was -41.2%; in assay [13] it was 64.8% (active); in assay [14] it was 59.3% (active); in assay [15], 7.03%. Also, the inhibition in [16] was 75.2% (active).

Regarding `CC(=O)c1ccc2c(c1)OCCOCCOc1ccc(C(C)=O)cc1OCCOCCO2`, the activation in assay [17] is 19.6%; in assay [18], 25.9%; in [19], 36.5% (active); in [21] it was 26.6% (active). In addition, in assay [20], the inhibition was 22.4% (active).

With `O=C(/C=C/c1ccc(Cl)c([N+](=O)[O-])c1)c1ccc(O)cc1`, the inhibition in [22] was 102% (active); in assay [23], 14.6%; in assay [25], 31.7% (active); in [26], -1.48%.

Regarding `CCOc1cc(C(=O)N2CCc3cc(OC)c(OC)cc3C2)ccc1OC(F)F`, the inhibition in assay [1] was 85.3% (active); in [2], 59.4% (active); in assay [13], -28%; in assay [14], 14.7%.

Regarding `Cc1ccc(CCNC(=O)C2CCN(S(=O)(=O)N3CCCC3)CC2)cc1`, the activation in assay [17] was -1.21%; in assay [18], -6.28%; in assay [19], -10.2%; in [21], -8.83%. Further, in assay [20], the inhibition is -4.94%.

With `O=C(Nc1sc2c(c1-c1nc3ccccc3[nH]1)CCCC2)C1CC1`, the activation was 19.1% in assay [17], 30.4% in [18], 27.3% (active) in [19] and 24.5% (active) in assay [21]. In addition, in assay [20], the inhibition was 19.9%.

A word on the inhibition: it is the relative decrease from the control value, in per cent.

Values taken from PubChem BioAssay.
